Data as given in PubChem BioAssay (NCATS).
Several values for one entry are separate records, joined by “and”; a condition that tells them apart may be missing. Equal values may be shown once. Results filed as inconclusive are left out. A call without a number means that no potency is given here. Activity calls are given as the source filed them. Unless noted, calls come from the whole dose curve; as a rule, active = well fitted curve in the direction sought with a large enough effect; inconclusive = small, poorly fitted or top-dose-only effect, or another doubt; inactive = no such curve, though single readings can be large; an effect the other way counts as inactive or inconclusive.

Assays:
[1] = target: Thyroid hormone receptor beta (Homo sapiens) (UniProt P10828); test: qHTS assay for small molecule antagonists of thyroid hormone receptor beta signaling (AID 588547; active = well fitted inhibition curve with a large enough effect in the signal ratio, with a control signal flat, not every such curve was filed as active; the % refers to the signal ratio;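 note: cells stimulated with 0.4 nM T3 agonist during compound exposure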); details: TR-UAS-bla HEK293, beta-lactamase ratio, antagonist mode, 18 h
Summary of the method: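 Inhibition of T3-driven (0.4nM final) beta-lactamase reporter activity was measured over 0.59 nM to 92 uM compound after 18 h at 37 C. The cells were GripTite HEK293 TR-UAS-bla in charcoal/dextran-stripped serum, with CCF4 ratio read-out and IC50 from Hill fits.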

[2] = S16 Schwann cell viability assay (CellTiter-Glo assay) (AID 624031); details: S16 rat Schwann cells viability, 24 h; series mostly up to 57.5 µM; note: nearly all actives have a fitted effect of over 70% in size; note: potency is the fitted concentration of half-maximal effect
Summary of the method: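 Cells were seeded at 500-750 per well in phenol red-free DMEM with 10% FBS and left overnight. Compounds or DMSO were pinned in, incubation ran 24 h at 37 °C/5% CO2, then CellTiter-Glo reagent was added and luminescence measured.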

[3] = S16 Schwann cell PMP22 intronic element firefly luciferase assay (AID 624032); details: S16 rat Schwann cells, PMP22 element FLuc, 24 h; series mostly up to 57.5 µM; note: nearly all actives have a fitted effect of over 30% in size; note: potency is the fitted concentration of half-maximal effect
Summary of the method: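 Luciferase reporter of PMP22 intronic-element expression in stably transfected S16 rat Schwann cells, read by ONE-Glo luminescence after 24 h compound exposure at 37 C. Activity scaled between DMSO (0%) and positive-control PTC124; concentration-effect curves quality-classified.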

[4] = qHTS assay for small molecule agonists of the antioxidant response element (ARE) signaling pathway (AID 651741; active = well fitted activation curve with a large enough effect in the signal ratio; the % refers to the signal ratio); details: HepG2 ARE-bla reporter, beta-lactamase FRET ratio, 16 h; series mostly up to 96 µM
Summary of the method: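 Beta-lactamase reporter under ARE control in HepG2 cells, 2,000 per well, was induced by 16 h compound treatment at 37 C. Read-out was fluorescence from LiveBLAzer B/G FRET substrate after 2 h at room temperature.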

[5] = target: Voltage-gated inwardly rectifying potassium channel KCNH2 (Homo sapiens) (UniProt Q12809); test: qHTS Assay for Small Molecule Inhibitors of the Human hERG Channel Activity (AID 588834); details: U2OS BacMam hERG, FluxOR thallium flux fluorescence; series mostly up to 46.1 µM;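 note: lower thallium flux fluorescence means stronger hERG block; nearly all actives have a fitted effect of over 50% in size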; note: potency is the fitted concentration of half-maximal effect
Summary of the method: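 Homogeneous FluxOR thallium flux assay using hERG-expressing U2OS cells (BacMam). Compound treatment about 10 minutes preceded stimulation; reduced fluorescence taken as channel block.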

[6] = target: Luciferin 4-monooxygenase (Photinus pyralis) (UniProt P08659); test: Biochemical firefly luciferase enzyme assay for NPC (AID 624030); note: nearly all actives have a fitted effect of over 70% in size; note: potency is the fitted concentration of half-maximal effect; details: purified P. pyralis luciferase, luminescence, 5 min; series mostly up to 58.6 µM
Summary of the method: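 Direct inhibition of firefly luciferase enzyme (10 nM final, 50 mM Tris Acetate) assessed by luminescence within 5 minutes. Percent activity scaled between DMSO and PTC124 positive control, with concentration-effect curves classified by fit quality and response.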

[7] = S16 Schwann cell PMP22 intronic element beta-lactamase assay (AID 624044; calls by dose curve; note: nearly all actives have a fitted effect of over 15% in size); details: S16 rat Schwann cells, PMP22 element beta-lactamase FRET, 24 h; series mostly up to 38.3 µM
Summary of the method: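 Beta-lactamase reporter under a PMP22 intronic regulatory element in stable S16 rat Schwann cells; 24 h compound exposure. 460 nm blue signal normalized between DMSO (0%) and potassium clavulanate, with 535 nm FRET tracking viability; curves classed by r2 and response.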

[8] = qHTS assay for small molecule activators of the nuclear factor-kappa B (NF-kB) signaling pathway (AID 651749; active = well fitted activation curve with a large enough effect in the signal ratio; the % refers to the signal ratio); details: NF-kB-bla ME-180 cells, beta-lactamase FRET ratio, 16 h; active compounds read high
Summary of the method: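 Activation measured after 16 hr compound treatment at 37C, 5% CO2, of 2,000 ME-180 cells/well stably expressing an NF-kB response element–driven beta-lactamase reporter, via FRET-disruption fluorescence.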

Chain of Luciferin 4-monooxygenase (Photinus pyralis) (P08659 whole entry, looked up): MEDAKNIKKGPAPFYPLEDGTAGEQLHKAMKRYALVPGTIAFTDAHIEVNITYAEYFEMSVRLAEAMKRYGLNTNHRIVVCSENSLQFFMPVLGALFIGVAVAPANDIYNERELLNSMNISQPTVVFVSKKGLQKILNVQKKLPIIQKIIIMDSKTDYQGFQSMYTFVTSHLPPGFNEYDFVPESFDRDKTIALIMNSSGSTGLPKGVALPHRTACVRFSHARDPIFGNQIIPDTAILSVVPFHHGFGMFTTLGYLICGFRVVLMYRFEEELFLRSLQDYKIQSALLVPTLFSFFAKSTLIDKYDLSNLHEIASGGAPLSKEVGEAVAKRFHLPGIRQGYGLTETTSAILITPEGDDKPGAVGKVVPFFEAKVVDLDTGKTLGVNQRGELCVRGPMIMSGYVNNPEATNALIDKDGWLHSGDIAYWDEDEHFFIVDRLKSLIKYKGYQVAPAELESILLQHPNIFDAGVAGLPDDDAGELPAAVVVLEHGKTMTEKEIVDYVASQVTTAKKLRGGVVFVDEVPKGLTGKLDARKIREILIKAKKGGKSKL
Chain of Voltage-gated inwardly rectifying potassium channel KCNH2 (Homo sapiens) (Q12809 whole entry, looked up): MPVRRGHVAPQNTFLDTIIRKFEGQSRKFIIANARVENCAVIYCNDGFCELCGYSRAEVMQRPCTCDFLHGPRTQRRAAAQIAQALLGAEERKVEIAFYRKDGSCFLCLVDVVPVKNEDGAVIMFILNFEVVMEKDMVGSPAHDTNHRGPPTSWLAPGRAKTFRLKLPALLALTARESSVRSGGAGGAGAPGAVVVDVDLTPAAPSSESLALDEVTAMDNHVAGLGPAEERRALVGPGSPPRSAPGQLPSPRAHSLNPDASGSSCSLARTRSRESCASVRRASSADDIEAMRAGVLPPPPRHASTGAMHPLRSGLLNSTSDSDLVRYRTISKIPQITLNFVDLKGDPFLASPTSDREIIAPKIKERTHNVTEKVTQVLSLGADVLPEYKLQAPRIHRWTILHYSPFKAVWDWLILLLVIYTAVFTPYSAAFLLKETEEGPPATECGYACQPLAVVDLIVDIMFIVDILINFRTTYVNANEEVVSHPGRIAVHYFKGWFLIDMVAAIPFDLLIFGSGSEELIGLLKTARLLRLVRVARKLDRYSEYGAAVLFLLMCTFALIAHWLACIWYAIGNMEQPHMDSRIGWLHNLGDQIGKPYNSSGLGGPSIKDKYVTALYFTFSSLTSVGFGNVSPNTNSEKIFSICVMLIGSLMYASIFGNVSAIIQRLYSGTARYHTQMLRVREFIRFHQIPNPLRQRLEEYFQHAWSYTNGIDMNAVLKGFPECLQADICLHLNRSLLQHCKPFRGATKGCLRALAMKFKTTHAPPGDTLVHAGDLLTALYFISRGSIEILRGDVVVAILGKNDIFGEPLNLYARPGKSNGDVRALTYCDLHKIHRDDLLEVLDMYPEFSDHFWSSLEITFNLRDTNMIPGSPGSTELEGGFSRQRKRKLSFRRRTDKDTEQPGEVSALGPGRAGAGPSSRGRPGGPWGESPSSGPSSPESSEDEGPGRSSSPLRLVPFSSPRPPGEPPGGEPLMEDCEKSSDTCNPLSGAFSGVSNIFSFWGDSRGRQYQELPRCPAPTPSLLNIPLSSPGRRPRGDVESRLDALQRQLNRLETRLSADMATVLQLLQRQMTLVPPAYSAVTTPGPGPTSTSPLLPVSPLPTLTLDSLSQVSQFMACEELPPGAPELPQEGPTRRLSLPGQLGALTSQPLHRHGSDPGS
Chain of Thyroid hormone receptor beta (Homo sapiens) (P10828 whole entry, looked up): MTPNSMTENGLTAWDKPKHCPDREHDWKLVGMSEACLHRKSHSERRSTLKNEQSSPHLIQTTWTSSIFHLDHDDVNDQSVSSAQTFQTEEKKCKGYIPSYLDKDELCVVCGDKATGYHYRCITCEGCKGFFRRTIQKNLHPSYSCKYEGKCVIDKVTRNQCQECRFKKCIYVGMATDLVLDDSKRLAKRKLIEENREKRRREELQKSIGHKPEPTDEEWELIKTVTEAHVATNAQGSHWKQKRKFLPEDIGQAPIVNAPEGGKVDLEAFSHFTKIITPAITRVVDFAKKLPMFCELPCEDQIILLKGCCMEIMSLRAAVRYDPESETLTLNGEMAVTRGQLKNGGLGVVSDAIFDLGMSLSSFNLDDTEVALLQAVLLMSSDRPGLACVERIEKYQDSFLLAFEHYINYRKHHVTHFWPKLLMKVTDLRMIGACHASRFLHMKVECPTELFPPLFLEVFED

In the case of `Cc1cc(NS(=O)(=O)c2ccc(N)cc2)no1`, the activity change % (negative = inhibition) [1] was -2.53% (inactive), the Potency [2] was “inactive” and the Potency [3] was “inactive”. The Potency [4] was “inactive”.

For `CCC(=O)O[C@]1(C(=O)SCF)[C@H](C)C[C@H]2[C@@H]3C[C@H](F)C4=CC(=O)C=C[C@]4(C)[C@@]3(F)[C@@H](O)C[C@@]21C`, the Potency [5] was “inactive”.

In the case of `NS(=O)(=O)c1cc2c(cc1Cl)NC(C(Cl)Cl)NS2(=O)=O` (centres undefined), the Potency [5] was “inactive”.

For `Cn1c(=O)c2c(ncn2CC(O)CO)n(C)c1=O` (centres undefined), the Potency [5] was “inactive”.

For `CCC(=O)O[C@]1(C(=O)CCl)[C@@H](C)C[C@H]2[C@@H]3CCC4=CC(=O)C=C[C@]4(C)[C@@]3(F)[C@@H](O)C[C@@]21C`, the Potency [5] was “inactive”.

In the case of `CS(=O)(=O)c1ccc([C@@H](O)[C@@H](CO)NC(=O)C(Cl)Cl)cc1`, the Potency [5] was “inactive”.

In the case of `CCCCOc1ccc(CC(=O)NO)cc1`, the Potency [5] was “inactive” and the Potency [6] was “inactive”.

In the case of `CN1CCN(c2c(F)cc3c(=O)c(C(=O)O)cn4c3c2OCN4C)CC1`, the Potency [5] was “inactive”, the Potency [6] was “inactive” and the Potency [2] was “inactive”. For the same compound, the Potency [3] was “inactive”.

For `COC(=O)Nc1nc2ccc(C(=O)c3ccccc3)cc2[nH]1`, the Potency [5] was “inactive”, the Potency [6] was “inactive” and the Potency [3] was “inactive”.

In the case of `O=NN(CCCl)C(=O)NC1CCCCC1`, the Potency [5] was “inactive”, the Potency [6] was “inactive” and the Potency [2] was “inactive”. The Potency [3] was “inactive” and the Potency [7] was “inactive”.

With `COc1cnc(NS(=O)(=O)c2ccc(N)cc2)nc1` the Potency [5] was “inactive”, the Potency [6] was “inactive” and the Potency [2] was “inactive”. The Potency [3] was “inactive”.

For `CC(=O)[C@H]1CC[C@H]2[C@@H]3CC=C4C[C@@H](O)CC[C@]4(C)[C@H]3CC[C@]12C`, the Potency [5] was “inactive”.

In the case of `CCn1cc(C(=O)O)c(=O)c2cc(F)c(N3CCNCC3)cc21`, the Potency [5] was “inactive”, the Potency [6] was “inactive” and the Potency [2] was “inactive”. For the same compound, the Potency [3] was “inactive”.

In the case of `CCCN[C@H]1CCc2nc(N)sc2C1`, the Potency [5] was “inactive” and the Potency [6] was “inactive”.

In the case of `O=S(=O)(c1cccc2cnccc12)N1CCCNCC1`, the Potency [5] was “inactive”, the Potency [6] was “inactive” and the Potency [2] was “inactive”. For the same compound, the Potency [3] was “inactive”.

In the case of `Cn1nnc2c(C(N)=O)ncn2c1=O`, the Potency [5] was “inactive”, the Potency [6] was “inactive” and the Potency [2] was “inactive”. The Potency [3] was “inactive”.

In the case of `CNS(=O)(=O)Cc1ccc2[nH]cc(CCN(C)C)c2c1`, the Potency [5] was “inactive”, the Potency [6] was “inactive” and the Potency [2] was “inactive”. For the same compound, the Potency [3] was “inactive”.

For `COc1ccc(-c2ccc3cc(C(=O)O)ccc3c2)cc1C12CC3CC(CC(C3)C1)C2`, the Potency [5] was “inactive” and the Potency [6] was “inactive”.

For `CC(C)Cn1cnc2c(N)nc3ccccc3c21`, the Potency [5] was “inactive” and the Potency [6] was “inactive”.

With `CCOCC(O)COc1ccc(NC(=O)CC[S+](C)C)cc1` (centres undefined) the Potency [5] was “inactive”, the Potency [6] was “inactive” and the Potency [2] was “inactive”. The Potency [3] was “inactive”.

With `CCc1c2c(nc3ccc(OC(=O)N4CCC(N5CCCCC5)CC4)cc13)-c1cc3c(c(=O)n1C2)COC(=O)[C@]3(O)CC` the Potency [5] was “inactive”, the Potency [6] was “inactive” and the Potency [2] was “inactive”.

With `CC(C)(C#N)c1cc(Cn2cncn2)cc(C(C)(C)C#N)c1` the Potency [5] was “inactive”, the Potency [6] was “inactive” and the Potency [3] was “inactive”.

For `COc1cc(NS(=O)(=O)c2ccc(N)cc2)nc(OC)n1`, the Potency [5] was “inactive”, the Potency [6] was “inactive” and the Potency [2] was “inactive”. For the same compound, the Potency [3] was “inactive”.

With `CCOC(=O)c1ccc(C#Cc2ccc3c(c2)C(C)(C)CCS3)nc1` the Potency [5] was 8.91 µM (active) and the Potency [6] was “inactive”.

With `Nc1[nH]c(=O)ncc1F` the Potency [5] was “inactive”, the Potency [6] was “inactive” and the Potency [2] was “inactive”. For the same compound, the Potency [3] was “inactive”.

In the case of `O=c1oc2c(O)c(O)cc3c(=O)oc4c(O)c(O)cc1c4c23`, the Potency [5] was “inactive”, the Potency [6] was 36.1 µM (active) and the Potency [2] was “inactive”. For the same compound, the Potency [3] was “inactive”.

For `CCN(C)C(=O)Oc1cccc([C@H](C)N(C)C)c1`, the Potency [5] was “inactive”, the Potency [6] was “inactive” and the Potency [2] was “inactive”. For the same compound, the Potency [3] was “inactive”.

With `Cc1oc(=O)oc1CN1CCN(c2cc3c(cc2F)c(=O)c(C(=O)O)c2n3C(C)S2)CC1` (centres undefined) the Potency [5] was “inactive”, the Potency [6] was “inactive” and the Potency [3] was “inactive”.

In the case of `COC(=O)Nc1nc2ccc(Sc3ccccc3)cc2[nH]1`, the Potency [5] was “inactive”, the Potency [6] was “inactive” and the Potency [2] was “inactive”. The Potency [3] was “inactive”.

For `Nc1nc(N)nc(-c2cc(Cl)ccc2Cl)n1`, the Potency [5] was “inactive”, the Potency [6] was “inactive” and the Potency [2] was “inactive”. For the same compound, the Potency [3] was “inactive”.

With `C[C@@H](NCCCc1cccc(C(F)(F)F)c1)c1cccc2ccccc12` the Potency [5] was 11.2 µM (active), the Potency [6] was “inactive” and the Potency [2] was 12.8 µM (active). For the same compound, the Potency [3] was 14.4 µM (active) and the Potency [7] was “inactive”.

In the case of `Cc1noc(NS(=O)(=O)c2ccc(N)cc2)c1C`, the Potency [5] was “inactive”, the Potency [6] was “inactive” and the Potency [2] was “inactive”. The Potency [3] was “inactive”, the Potency [4] was “inactive” and the activation [8] was -1.4% (inactive) and -1.01% (inactive).

With `NC(=O)N1c2ccccc2CC(=O)c2ccccc21` the Potency [5] was “inactive” and the Potency [6] was “inactive”.

With `CCOC(=O)c1ccc(OC(=O)CCCCCN=C(N)N)cc1` the Potency [5] was “inactive”, the Potency [6] was “inactive” and the Potency [2] was “inactive”. For the same compound, the Potency [3] was “inactive”.

For `CC[C@H](NC(C)C)[C@H](O)c1ccc(O)c2[nH]c(=O)ccc12`, the Potency [5] was “inactive”, the Potency [6] was “inactive” and the Potency [2] was “inactive”. For the same compound, the Potency [3] was “inactive” and the Potency [7] was “inactive”.

For `COc1nc(N)nc2c1ncn2[C@@H]1O[C@H](CO)[C@@H](O)[C@@H]1O`, the Potency [5] was “inactive”, the Potency [6] was “inactive” and the Potency [3] was 2.03 µM (active).
